The record followed here is ChEMBL document CHEMBL1961873, “Compounds: GSK PKIS; Assays: Nanosyn kinase panel” (2012).

Each structure is given as a SMILES string.

One may read the inhibition as the drop in the measured response relative to a control, in per cent.

The target of the assay is T1, Ephrin type-B receptor 2 (Homo sapiens) (UniProt P29323).
T1 sequence (whole entry): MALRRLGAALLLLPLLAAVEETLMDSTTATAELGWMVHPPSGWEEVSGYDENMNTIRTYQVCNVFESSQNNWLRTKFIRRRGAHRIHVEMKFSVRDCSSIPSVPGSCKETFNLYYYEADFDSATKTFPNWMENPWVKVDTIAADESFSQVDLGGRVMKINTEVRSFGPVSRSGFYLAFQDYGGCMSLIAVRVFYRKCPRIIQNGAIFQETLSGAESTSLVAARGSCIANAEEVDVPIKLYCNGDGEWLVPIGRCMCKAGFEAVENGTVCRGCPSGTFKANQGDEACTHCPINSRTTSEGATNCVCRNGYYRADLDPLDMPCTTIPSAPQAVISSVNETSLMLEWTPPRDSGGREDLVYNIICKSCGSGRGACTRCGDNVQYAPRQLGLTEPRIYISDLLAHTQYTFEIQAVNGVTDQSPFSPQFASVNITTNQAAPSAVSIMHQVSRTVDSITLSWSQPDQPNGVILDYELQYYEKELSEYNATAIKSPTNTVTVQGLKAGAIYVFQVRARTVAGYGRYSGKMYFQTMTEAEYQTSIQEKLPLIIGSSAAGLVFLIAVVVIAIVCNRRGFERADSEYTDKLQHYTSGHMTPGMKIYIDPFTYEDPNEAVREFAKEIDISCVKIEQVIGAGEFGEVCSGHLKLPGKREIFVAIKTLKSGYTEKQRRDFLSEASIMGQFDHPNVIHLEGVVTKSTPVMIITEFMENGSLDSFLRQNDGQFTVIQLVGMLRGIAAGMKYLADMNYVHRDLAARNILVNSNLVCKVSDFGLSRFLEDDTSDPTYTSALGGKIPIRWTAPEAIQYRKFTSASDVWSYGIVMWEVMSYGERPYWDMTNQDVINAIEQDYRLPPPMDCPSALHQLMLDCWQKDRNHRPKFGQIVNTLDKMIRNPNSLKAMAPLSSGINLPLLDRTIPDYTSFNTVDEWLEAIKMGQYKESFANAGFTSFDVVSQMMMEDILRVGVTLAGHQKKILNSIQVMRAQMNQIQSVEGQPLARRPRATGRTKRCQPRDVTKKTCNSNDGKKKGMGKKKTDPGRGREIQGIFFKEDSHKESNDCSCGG
The following applies: at 1 µM.
Consider `CN(C)C(=O)O[C@H]1CN[C@H](C#Cc2cc3ncnc(Nc4ccc(OCc5cccc(F)c5)c(Cl)c4)c3s2)C1`, for which the inhibition is 14.1%.

For the compound `CCS(=O)(=O)c1ccc(OC)c(Nc2ncc(-c3cccc(OC)c3)o2)c1`, the inhibition was 24.3%.

On to `COc1cc2ncn(-c3cc(OCc4ccccc4S(C)(=O)=O)c(C#N)s3)c2cc1OC`, for which the inhibition was 36%.

On to `[O-][S+]1CCN(Cc2ccc(-c3ccc4ncnc(Nc5ccc(OCc6ccccc6)c(Cl)c5)c4c3)o2)CC1`, for which the inhibition amounted to 5.17%.

Regarding `OCc1ccc(-c2nc(-c3ccccn3)c(-c3ccc4c(c3)OCO4)[nH]2)cc1`, the inhibition was 11.4%.

`COc1cc(/C=N/Nc2ncnc3c2cnn3C(C)C)ccc1O`: the inhibition was 30.4%.

Take `Nc1nccc(-c2c(-c3ccc(F)cc3)nn3cc(C(F)(F)F)ccc23)n1`: the inhibition was determined as 5.83%.

As for `CN(C)CCCn1c(-c2nonc2N)nc2cnccc21`, the inhibition is 5.68%.

For the compound `COc1cc(Nc2nccc(-c3cnn4ncccc34)n2)cc(OC)c1`, the inhibition came to 40.2%.

With `NS(=O)(=O)c1cccc(-c2cc3ccncc3cc2OCc2ccccc2)c1`, the inhibition came to 9.74%.

Turning to `CN1CCN(C(=O)c2ccc(NC(=O)Nc3ccc(N(C)c4ccnc(Nc5ccc(CS(C)(=O)=O)cc5)n4)cc3)cc2)CC1`, the inhibition worked out at 34.3%.

As to `Cc1ccc2c(c1)/C(=N/Nc1ccc(S(N)(=O)=O)cc1)C(=O)N2`, the inhibition was -1.87%.

For the compound `Cc1ccc(NC(=O)CC2CC2)cc1-c1ccc(C(=O)NCC2CC2)cc1`, the inhibition amounted to 11.6%.

With `CN(c1ccc(NC(=O)Nc2ccc(OC(F)(F)F)cc2)cc1)c1ccnc(Nc2cccc(S(N)(=O)=O)c2)n1`, the inhibition came to 54.8%.

Regarding `C[C@@H](Oc1cc(-n2cnc3ccc(OC[C@@H](O)CO)cc32)sc1C(N)=O)c1ccccc1Cl`, the inhibition is -2.42%.

`Cc1ccc(C(=O)NC2CC2)cc1-c1ccc2[nH]ncc2c1`: the inhibition is -4.6%.

As for `COc1ccc(-c2nn3ncccc3c2-c2ccnc(Nc3cccc(C(F)(F)F)c3)n2)cc1`, the inhibition was 6.69%.

Take `CN(C)C(=O)O[C@@H]1CN[C@@H](C#Cc2cc3ncnc(Nc4ccc(OCc5cccc(F)c5)c(Cl)c4)c3s2)C1`: the inhibition was -1.82%.

Take `CC(C)c1ccc2c(c1)NC(=O)/C2=N/Nc1ccc(S(N)(=O)=O)cc1`: the inhibition amounted to 3.71%.

In the case of `NS(=O)(=O)c1ccc(NC=C2C(=O)Nc3ccc4ncsc4c32)cc1`, the inhibition was 26.1%.

In the case of `C[C@@H](Oc1cc(-n2cnc3ccc(OCC4CCN(C)CC4)cc32)sc1C(N)=O)c1ccccc1C(F)(F)F`, the inhibition is -1.46%.

For `CN(C)c1cc2c(Nc3ccc4c(cnn4Cc4ccccc4)c3)ncnc2cn1`, the inhibition is 0.46%.

`Cc1ccc(Nc2ccnc(Nc3cccc(C(N)=O)c3)n2)cc1O`: the inhibition was 38.6%.

`CCS(=O)(=O)c1ccc(OC)c(Nc2nccc(N(C)c3ccc4c(C)n[nH]c4c3)n2)c1`: the inhibition stood at 43.6%.

As to `COC(=O)Nc1nc2cc(Oc3ccc(NC(=O)Nc4cccc(Br)c4)cc3)ccc2[nH]1`, the inhibition turned out to be 80.4%.

Turning to `CC(C)c1ccc(Nc2nccc(-c3cnn4ncccc34)n2)cc1`, the inhibition came out at 14.4%.

In the case of `NS(=O)(=O)c1ccc(N/N=C2\C(=O)Nc3ccc(Cl)cc32)cc1`, the inhibition was found to be 6.46%.

Take `COc1cccc(-n2ncc3c(N/N=C/c4ccc(C)cc4)ncnc32)c1`: the inhibition worked out at 9.45%.

As for `CCn1c(-c2nonc2N)nc2ccc(F)cc21`, the inhibition was 12.6%.

With `COc1cc2ncnc(Nc3ccc4c(cnn4Cc4ccccc4)c3)c2cc1OC`, the inhibition amounted to 7.52%.

Regarding `Nc1nccc(C#Cc2cncnc2Nc2ccc(OCc3cccc(F)c3)c(Cl)c2)n1`, the inhibition was determined as 7.89%.

As to `Cc1cc(-c2ccccn2)cc(C)c1/C=C/c1cncc(-c2nn[nH]n2)c1`, the inhibition was 12.8%.

As for `O=C1Nc2ccc(-c3cccnc3)cc2C1=Cc1cc(Br)c(O)c(Br)c1`, the inhibition amounted to 11%.
